PPC-1+TRAIL kill – kills PPC-1 cancer cells in the presence of TRAIL; PPC-1 cells + TRAIL, ATPLite viability luminescence; cell killing (% activity), % at 4 µM or 5 µM; 220,000 compounds, 0.41% hits; AID 1443;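 active = cell killing above 50% in the first pass at 4 µM, then a duplicate retest at 5 µM averaging 50% or more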
SENP6 inh – inhibitors of human SENP6 protease; Q9GZR1; 330,000 compounds, 1.8% hits; Recombinant SENP6 catalytic domain, aminoluciferin luminescence; inhibition, % at 10 µM;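 active = inhibition above about 50% at the single tested dose, limit read from the data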
Target sequence (Q9GZR1 628-1112 limits assumed): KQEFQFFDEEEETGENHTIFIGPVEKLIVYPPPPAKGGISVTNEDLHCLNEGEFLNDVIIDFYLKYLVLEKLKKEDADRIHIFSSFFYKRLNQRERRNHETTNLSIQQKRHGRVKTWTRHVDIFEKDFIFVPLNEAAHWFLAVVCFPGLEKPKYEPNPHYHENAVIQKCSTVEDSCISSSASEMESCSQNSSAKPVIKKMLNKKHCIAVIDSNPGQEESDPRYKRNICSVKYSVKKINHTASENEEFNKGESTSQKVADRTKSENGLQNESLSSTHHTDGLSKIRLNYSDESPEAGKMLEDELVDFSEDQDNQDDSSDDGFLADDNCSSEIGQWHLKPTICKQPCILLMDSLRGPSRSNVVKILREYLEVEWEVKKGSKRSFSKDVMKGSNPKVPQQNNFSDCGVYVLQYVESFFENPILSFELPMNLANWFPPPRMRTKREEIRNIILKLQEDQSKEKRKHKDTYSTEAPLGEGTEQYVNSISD
SENP8 block-1 – blocks the human protease SENP8 | Q96LD8 | purified SENP8, Z-RLRGG-aminoluciferin cleavage, luminescence | inhibition, % at 10 µM | 330,000 compounds, 1.2% hits; in the data active = inhibition above about 50%
Target sequence (Q96LD8 whole entry, looked up): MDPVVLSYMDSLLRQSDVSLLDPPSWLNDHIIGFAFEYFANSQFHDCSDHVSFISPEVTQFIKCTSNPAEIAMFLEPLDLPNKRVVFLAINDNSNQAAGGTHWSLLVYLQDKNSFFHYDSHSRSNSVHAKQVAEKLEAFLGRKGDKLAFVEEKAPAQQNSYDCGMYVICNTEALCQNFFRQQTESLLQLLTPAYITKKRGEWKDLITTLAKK
C8 TRAIL sens – sensitizes caspase-8 expressing cells to TRAIL; NB7+C8 cells + TRAIL, ATPlite viability luminescence; inhibition (viability loss, TRAIL sensitization), % at 10 µM; 360,000 compounds, 1% hits; AID 624354;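 active = compounds causing at least 50% loss of cell viability in the single-dose screen, relative to plate controls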
SENP7 block – inhibitors of human SENP7 protease; AID 434973; recombinant SENP7, Z-RLRGG-aminoluciferin luminescence, 40 min; inhibition, % at 5 µM; 330,000 compounds, 1.5% hits;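 active = inhibition above about 50% at the single test dose, limit read from the data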
SENP8 block-2 – inhibitors of human SENP8 protease; Q96LD8; recombinant SENP8, Nedd8 substrate fluorescence; inhibition, % at 20 µM; 360,000 compounds, 0.64% hits; AID 602440; in the data active = inhibition mostly above about 40%, no sharp cut-off; inactive = mostly below about 27%
SENP8 confirm – confirmation of human SENP8 protease inhibitors; shares compounds with SENP7 block; Recombinant SENP8, Z-RLRGG-aminoluciferin luminescence, 60 min; inhibition, % at 12.5 µM; 6,200 compounds, 40% hits;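 active = mean inhibition across replicates above about 50%, limit read from the data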
SENP6 conf – human SENP6 inhibition, confirmed; shares compounds with SENP7 block; recombinant SENP6, Z-RLRGG-aminoluciferin luminescence; 6,200 compounds, 58% hits; inhibition, % at 12.5 µM
SENP7 confirm – human SENP7 inhibition, confirmed | recombinant SENP7, Z-RLRGG-aminoluciferin luminescence, 40 min | 6,200 compounds, 69% hits | inhibition, % at 12.5 µM | AID 488917 | shares compounds with SENP7 block
Casp3 SENP sel – inhibits human caspase-3 in SENP selectivity test; shares compounds with SENP7 block; 6,200 compounds, 60% hits; inhibition, % at 12.5 µM; purified caspase-3, Z-DEVD-aminoluciferin luminescence, 60 min; AID 488918;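 active = mean inhibition above about 50%, limit read from the data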
SENP luc ctr – interferes with luciferase luminescence in SENP counter-screen. shares compounds with SENP7 block. 6,200 compounds, 39% hits. AID 488919. inhibition, % at 12.5 µM. Pre-incubated SENP8/Z-RLRGG-aminoluciferin, luciferase luminescence interference;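 active = mean inhibition above about 50% when retested at one dose, limit read from the data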
Each line names hits and unclear results; the compound was inactive in the other large screens (follow-up assays come after a bar, where shown); ! = not confirmed by another sample. Sampled rows, rich in hits. Any-hit rate of the full collection: about 3%.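 Rule for the calls, unless noted: active = mean inhibition above about 50% in the one-dose retest (limit read from the data); inactive = the rest.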

COc1cc(/C=C/c2nc3ccccc3s2)cc(OC)c1O	none
CCOC(=O)c1cc2c(=O)c3cc(C)ccc3oc2nc1C	SENP8 block-1 71, SENP7 block 92 (no result: PPC-1+TRAIL kill) | SENP8 confirm inactive | SENP6 conf inactive | SENP7 confirm inactive | Casp3 SENP sel 60 | SENP luc ctr inactive
O=C(Nc1cccc(O)c1)c1cc(-c2ccc3c(c2)OCO3)on1	SENP6 inh 95.6, SENP8 block-1 89.5, C8 TRAIL sens 92.5, SENP7 block 100.8 (no result: PPC-1+TRAIL kill) | SENP8 confirm inactive | SENP6 conf 95.1 | SENP7 confirm inactive | Casp3 SENP sel 76.8 | SENP luc ctr inactive
CN(Cc1ccco1)S(=O)(=O)c1cc(F)ccc1CN1C(=O)c2cccnc2C1=O	none (no result: PPC-1+TRAIL kill)
CC(C)NC(=O)N(C)C[C@@H]1Oc2c(NC(=O)Nc3ccccc3)cccc2C(=O)N([C@H](C)CO)C[C@H]1C	none (no result: PPC-1+TRAIL kill)
CCN1C(=O)/C(=c2\o/c(=C3\C=Cc4ccccc4N3CC)c(=O)n2CC)SC1=S	none (no result: SENP6 inh, SENP8 block-1, SENP7 block)
O=C(CNC(=O)C1CC(=O)N(c2cccc3ccccc23)C1)Nc1ccccc1Br (stereo unspecified)	none (no result: PPC-1+TRAIL kill)
CSc1ccccc1NC(=O)Nc1ccc(Cl)cc1	SENP8 block-1 92.3, SENP7 block 95.8 | SENP8 confirm inactive | SENP6 conf 95.8 | SENP7 confirm 100.7 | Casp3 SENP sel 85.1 | SENP luc ctr 63.2
COc1ccc(NC(=O)Nc2ccc(OC)cc2)cc1	none
C[C@@H]1CN([C@H](C)CO)C(=O)Cc2cc(NC(=O)CCC(F)(F)F)ccc2O[C@@H]1CN(C)S(=O)(=O)c1ccccc1	none (no result: PPC-1+TRAIL kill, SENP6 inh, SENP8 block-1, SENP7 block)
CN(C)c1ccc(CCc2ccc(N)cc2)cc1	none (no result: PPC-1+TRAIL kill)
Cc1cc2ccccn2c1C(=O)c1ccncc1	none
Cc1ccc(-c2nnc(-c3ccc4c(c3)OCO4)o2)cc1	PPC-1+TRAIL kill 55.3, SENP7 block 83.0 | SENP8 confirm inactive | SENP6 conf inactive | SENP7 confirm inactive | Casp3 SENP sel inactive | SENP luc ctr inactive
Cc1cc(C=C2C(=O)c3ccccc3C2=O)c(C)n1C	SENP6 inh 66, SENP8 block-1 56 | SENP8 confirm inactive | SENP6 conf inactive | SENP7 confirm 72 | Casp3 SENP sel inactive | SENP luc ctr inactive
COc1c(/C=C2\SC(=Nc3ccccc3Cl)NC2=O)cccc1[N+](=O)[O-]	none (no result: PPC-1+TRAIL kill)
CS(=O)(=O)Nc1ccc(C(=O)Nc2ccccc2Cl)cc1	none
Fc1ccc(NC(=S)Nc2cccc3ccccc23)cc1	SENP6 inh 65 (no result: PPC-1+TRAIL kill) | SENP8 confirm inactive | SENP6 conf inactive | SENP7 confirm inactive | Casp3 SENP sel inactive | SENP luc ctr inactive
COc1ccc(C2Nc3cccc4cccc(c34)N2)cc1	SENP6 inh 64 | SENP8 confirm inactive | SENP6 conf inactive | SENP7 confirm inactive | Casp3 SENP sel inactive | SENP luc ctr inactive
Oc1c(/C=N/c2ccccn2)sc2ccccc12	SENP6 inh 98.5, SENP8 block-1 95.1, SENP7 block 95.1 | SENP8 confirm 96.2 | SENP6 conf 96.8 | SENP7 confirm 102.1 | Casp3 SENP sel 96.0 | SENP luc ctr inactive
NC1(C(=O)O)CCCCC1c1ccccc1 (stereo unspecified)	none (no result: PPC-1+TRAIL kill, SENP6 inh, SENP8 block-1, SENP7 block)
O=C1NC(=S)N/C1=C/c1cc2c(cc1[N+](=O)[O-])OCO2	SENP6 inh 64.5, SENP8 block-1 75.4 (no result: PPC-1+TRAIL kill) | SENP8 confirm inactive | SENP6 conf 62.6 | SENP7 confirm inactive | Casp3 SENP sel inactive | SENP luc ctr inactive
Nc1nc(-c2ccccc2)[nH]c(=O)c1N=O	none
COc1cccc(N(CC(=O)NCc2ccco2)C(=O)CCC(=O)Nc2nccs2)c1	none
COc1cc2c(cc1OC)C(c1cc(OC)c(OC)c(OC)c1)C1(O)C(=O)OCC1(O)C2 (stereo unspecified)	none (no result: PPC-1+TRAIL kill, SENP6 inh, SENP8 block-1, SENP7 block)
Cc1ccc(-n2nnc(-c3cnc4ccccc4c3)n2)cc1	SENP7 block 79 | SENP8 confirm inactive | SENP6 conf inactive | SENP7 confirm inactive | Casp3 SENP sel inactive | SENP luc ctr inactive
Cc1cccc(NC(=O)c2cc3c(s2)-c2c(C)cccc2OC3)n1	SENP7 block 86 | SENP8 confirm inactive | SENP6 conf inactive | SENP7 confirm inactive | Casp3 SENP sel inactive | SENP luc ctr inactive
O=C(COC(=O)Cc1cccc(F)c1)NC(=O)NC1CCCCC1	none (no result: PPC-1+TRAIL kill)
Cc1ccc(-c2csc(Nc3ccccn3)n2)cc1	SENP6 inh 91.4, SENP8 block-1 87.2, C8 TRAIL sens 62.1, SENP7 block 88.9 (no result: PPC-1+TRAIL kill) | SENP8 confirm 92.2 | SENP6 conf 92.1 | SENP7 confirm 98.1 | Casp3 SENP sel 68.7 | SENP luc ctr 77.1
O=C(/C=C/c1c(F)cccc1Cl)Nc1cccnc1	SENP6 inh 86.9, SENP8 block-1 82.6, SENP7 block 90.1 (no result: PPC-1+TRAIL kill) | SENP8 confirm inactive | SENP6 conf 84.8 | SENP7 confirm 98.5 | Casp3 SENP sel 86.9 | SENP luc ctr inactive
COc1ccc(CNC(=O)COC(=O)c2[nH]c(C)c(C(C)=O)c2C)cc1OC	none (no result: PPC-1+TRAIL kill)
COc1cccc(CN(CC(=O)NC2CCCC2)C(=O)c2csnn2)c1	none (no result: PPC-1+TRAIL kill)
NNc1nc2c(-c3ccc(F)cc3)nnn2c2ccccc12	SENP6 inh 97, SENP8 block-1 92, SENP7 block 92 | SENP8 confirm inactive | SENP6 conf 81 | SENP7 confirm 71 | Casp3 SENP sel 78 | SENP luc ctr inactive
Cc1ccc(NC(=O)c2ccccn2)c(Br)c1	SENP6 inh 82, SENP8 block-1 72, SENP7 block 73 | SENP8 confirm 66 | SENP6 conf 83 | SENP7 confirm 79 | Casp3 SENP sel 64 | SENP luc ctr inactive
Cc1cc(N)n(-c2nc3ccccc3s2)n1	SENP6 inh 86.9, SENP8 block-1 86.3, SENP7 block 93.5 (no result: PPC-1+TRAIL kill) | SENP8 confirm 91.6 | SENP6 conf 92.8 | SENP7 confirm 100.1 | Casp3 SENP sel 92.9 | SENP luc ctr inactive
COc1ccc(N2CCN(C(=S)Nc3cc(C)ccc3C)CC2)cc1	SENP7 block 81 | SENP8 confirm inactive | SENP6 conf inactive | SENP7 confirm inactive | Casp3 SENP sel inactive | SENP luc ctr inactive
Fc1ccc(-c2csc(Nc3ccccn3)n2)c(F)c1	SENP6 inh 86.5, SENP8 block-1 86.9, C8 TRAIL sens 56.5, SENP7 block 86.0 (no result: PPC-1+TRAIL kill) | SENP8 confirm 72.5 | SENP6 conf 87.3 | SENP7 confirm 99.2 | Casp3 SENP sel 67.6 | SENP luc ctr inactive

Assay outcomes (PubChem)
